Records with an inconclusive call do not appear. A call without a number means that no potency is given here. A number with no mark means an inactive call. Active and inactive are the calls of the source. Calls come from the whole dose curve; as a rule, active = well fitted cell-killing curve with a large enough effect; inconclusive = small, poorly fitted or top-dose-only effect; inactive = no such curve, though single readings can be large or run the other way. Where a SMILES comes first, the peptide text is derived from it. Bridges are numbered along the chain shown (N, C = ends). [ ]: non-standard residue; d: D form. hArg = N=C(N)NCCCC[C@H](N)C(=O)O; Mpa = O=C(O)CCS
Assay: qHTS of pediatric cancer cell lines to identify multiple opportunities for drug repurposing: Primary screen for Rh41 cells (AID 1347108);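 note: luminescence drop marks cytotoxic hits; nearly all actives have a fitted effect of over 70% in size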
Settings: Rh41 rhabdomyosarcoma viability, CellTiter-Glo luminescence, 48 h; series mostly up to 46 µM
In short: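 Readout: CellTiter-Glo luminescence, 48 h treatment. Controls DMSO (neutral) and bortezomib 2.3 µM final (positive). Potency and efficacy taken from primary-screen concentration-response curves.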

Structure (SMILES)	outcome	activity change, negative = cytotoxic
CC(=O)NS(=O)(=O)c1ccc(N)cc1	inactive	
CCCCCC(C)N (configuration not stated)	inactive	
CCCCCCCCCCC(CO)CCCCCCCC (configuration not stated)	inactive	
CC1(c2ccccc2)OC(C(=O)O)=CC1=O (configuration not stated)	inactive	
NC(=O)NS(=O)(=O)c1ccc(N)cc1	inactive	
CN1CCCN=C1COC(=O)C(O)(c1ccccc1)C1CCCCC1 (configuration not stated)	inactive	
CC[C@H](C)[C@H](N)C(=O)O	inactive	
OCC(O)CS (configuration not stated)	inactive	
CO[C@@]1(NC(=O)C(C(=O)O)c2ccc(O)cc2)C(=O)N2C(C(=O)O)=C(CSc3nnnn3C)CO[C@@H]21 (some centres not stated)	inactive	
Cn1c([N+](=O)[O-])cnc1COC(N)=O	inactive	
CCN1CC(CCN2CCOCC2)C(c2ccccc2)(c2ccccc2)C1=O (configuration not stated)	inactive	
NCC1CCC(C(=O)Oc2ccc(CCC(=O)O)cc2)CC1 (configuration not stated)	inactive	
C[n+]1ccccc1/C=N/O	inactive	
COc1ccc(O)cc1	inactive	
NC(=O)[C@@H]1CSSCCC(=O)N[C@@H](CCCCN=C(N)N)C(=O)NCC(=O)N[C@@H](CC(=O)O)C(=O)N[C@@H](Cc2c[nH]c3ccccc23)C(=O)N2CCC[C@H]2C(=O)N1 ([Mpa][hArg]GDWPC-NH2; disulfide 1-7)	inactive	
CCCCCCCCCCCCCCCCN	inactive	
COc1ccc(Cc2cnc(N)nc2N)cc1OC	inactive	
CCOC(=O)c1cccnc1	inactive	
CC1(C)S[C@@H]2[C@H](N=CN3CCCCCC3)C(=O)N2[C@H]1C(=O)O	inactive	

Structure (SMILES)	outcome	activity change, negative = cytotoxic
O=c1[nH]cnc2nc[nH]c12	inactive	
CCCCCCCCCCCCCCCCCCO	inactive	
COCC(=O)Nc1c(I)c(C(=O)NCC(O)CO)c(I)c(C(=O)N(C)CC(O)CO)c1I (configuration not stated)	inactive	
COc1nccnc1NS(=O)(=O)c1ccc(N)cc1	inactive	
CCN(CC)CCc1nc(-c2ccccc2)no1	inactive	
O=C1C(c2[nH]c3ccccc3c2O)=Nc2ccccc21	inactive	
CCCCCCCC(=O)OCC(O)CO (configuration not stated)	inactive	
O=C(O)Cc1ccc(CCNS(=O)(=O)c2ccc(Cl)cc2)cc1	inactive	
COc1ccc(-c2cc(=O)c3c(O)cc(O[C@@H]4O[C@H](CO[C@@H]5O[C@@H](C)[C@H](O)[C@@H](O)[C@H]5O)[C@@H](O)[C@H](O)[C@H]4O)cc3o2)cc1O	inactive	
Nc1c2c(nc3c1CCC3)CCCC2	inactive	
CCN(CC)C(=O)c1cccc(C)c1	inactive	
CCCNC(C)(C)COC(=O)c1ccccc1	inactive	
CC(C)(C)C(=O)OCOC(=O)[C@@H]1N2C(=O)[C@@H](NC(=O)[C@H](N)c3ccccc3)[C@H]2SC1(C)C	inactive	
Cc1c(Cn2ccnc2)c2ccccc2n1CCC(=O)O	inactive	
CC1CCN(CCCC(=O)c2ccc(F)cc2)CC1	inactive	
CC(=O)Nc1ccc(OCCOCCOc2ccc(NC(C)=O)cc2)cc1	inactive	
CCCCCCCCCCOc1cc2c(=O)c(C(=O)OCC)c[nH]c2cc1OCC		18.9% [at 4.84 µM]
O=C1CC[C@@H](C(=O)O)N1	inactive	

Source: PubChem BioAssay (NCATS)
